GRK2 aptamer HTS = compounds blocking aptamer binding on GRK2 – biochemical, human GRK2, bead flow cytometry, HTS, primary screen | AID 488847, 2010 | FAM-aptamer displacement from GRK2 | Beta-adrenergic receptor kinase 1 (Homo sapiens), P25098 | actives 0.59% (n = 330,000) | inhibition of aptamer binding, % at 10 µM;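 active = inhibition of aptamer binding above 40%, roughly 3 SD of noise, on plates passing a quality check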;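 also: median bead fluorescence of bound FAM aptamer so fluorescent compounds give negative values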
Pemphigus Ab inh = inhibitors of pemphigus antibody binding to DSG3, primary screen, biochemical, bead-based, flow cytometry, scFv-GFP | Desmoglein-3 (Homo sapiens), P32926 | DSG3-coupled beads, scFv-anti-DSG3-GFP binding; active compounds read low | binding (percent of control), % at 10 µM | actives 0.48% (n = 310,000) | AID 588358, 2011;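 active = binding more than 3 SD below its plate's average and above zero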;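 also: hits lower antibody fragment binding to DSG3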
LANA-H2A inh = blockers of LANA interaction with H2A/H2B – biochemical, FP readout, HTS, primary screen | cell-free LANA-H2A/H2B peptide, fluorescence polarization | Protein LANA1 (Human herpesvirus 8 type P (isolate GK18)), Q9QR71 | inhibition, % (no concentration beside the values) | actives 0.6% (n = 320,000); in the data active = inhibition mostly above about 10%, no sharp cut-off; inactive = mostly below about 6.7%
HDAC3 inh = HDAC3 deacetylase inhibitors, primary screen, biochemical, fluorescence, cell-free homogeneous; actives 0.15% (n = 320,000); inhibition, % at 8.3 µM; AID 2718, 2010; recombinant HDAC3, fluorogenic peptide/trypsin coupled; in the data active = inhibition above about 26%, passing the limit was not always enough
PKD1 kinase inh = inhibitors of human PKD1 kinase, biochemical, fluorescence polarization; PKD1 kinase fluorescence polarization assay; inhibition, % (no concentration beside the values); actives 0.056% (n = 200,000); AID 797, 2007
VLA-4 inh = inhibition in human VLA-4 binding assay, primary screen, VLA-4 allosteric modulator project, MLPCN library, flow cytometry, VLA-4 expressing cells; ligand binding flow cytometry; Integrin alpha-4 (Homo sapiens), P13612; actives 0.2% (n = 330,000); inhibition, % (about 7 µM as worked out from the volumes in the protocol)
* hit, by the source's call; u = inconclusive; x = no result shown; + = active, no number. In the library only some 1.8% were active in any assay of this set; here they are far more common. Rule as the data show it, unless noted: active = inhibition above about 50%; inactive = the rest.

SMILES | GRK2 aptamer HTS | Pemphigus Ab inh | LANA-H2A inh | HDAC3 inh | PKD1 kinase inh | VLA-4 inh
CCOC(=O)c1c(NC(NC(C)=O)C(Cl)(Cl)Cl)sc2c1CCCC2 (centres undefined) | 73* | 103 | -6 | -3 | 6 | -7
CCCOc1ccc(C(=O)O)cc1 | 0 | 90 | -2 | 3 | x | -1
Cc1ccc(S(=O)(=O)N2C[C@H]3n4c(=O)ccc(=O)n4C[C@H](OC(=O)Nc4c(C)noc4C)[C@@]3(O)C2)cc1 | x | 92* | x | x | x | x
CCNc1nc(NCC)n2c(SCC(=O)Nc3ccc(OC(F)F)cc3)nnc2n1 | x | 96 | x | x | x | x
COc1cccc(N2C(=NC(=O)COc3ccccc3)SC3CS(=O)(=O)CC32)c1 (centres undefined) | 0 | 113 | -2 | 0 | x | 9
CN(CCNC(=O)C1CC(=O)N(c2ccc(F)c(Cl)c2)C1)Cc1ccccc1 (centres undefined) | 0 | 91 | 15 | 2 | -12 | 0
O=C1CSc2ccc(S(=O)(=O)NCc3ccccc3Cl)cc2N1 | 3 | 102 | 6 | 3 | x | 2
COc1ccc(C(=O)Nn2c(C)nc3ccccc3c2=O)cc1Br | 0 | 72* | -3 | 2 | x | 5
O=C(CCS(=O)(=O)c1ccccc1)NCc1ccccc1 | 3 | 125 | 37* | 2 | x | -14
COc1cc(OC)c(C2CC(=O)N3CN(C)CSC3=C2C#N)cc1OC (centres undefined) | 0 | 80 | 0 | 31* | -6 | 15
COc1ccc(NC(=O)c2cc(F)cc(F)c2)cc1S(=O)(=O)N1CCCCC1 | 5 | 119 | 18* | 3 | x | -3
Fc1ccc(Nc2nc(-c3ccncc3)nc3ccccc23)cc1 | 0 | 85* | 4 | -2 | 4 | 0
Cc1ccccc1CNS(=O)(=O)c1ccc2c(c1)C(C)(C)C(=O)N2C | 3 | 101 | 0 | -1 | x | 18
NS(=O)(=O)c1ccc(CCNC(=O)C2CCN(C(=O)Nc3ccccc3)CC2)cc1 | 2 | 57* | 2 | 0 | x | 0
Cc1ccc(SCc2c(C(=O)N/N=C/c3ccc(C)o3)nnn2-c2nonc2N)cc1 | x | 86* | x | x | x | x
O=C(CN1CCCCC1)Nc1ccc(S(=O)(=O)N2CCCCCC2)cc1 | 4 | 102 | -4 | 4 | -4 | -8
CN(C(=O)CCN1C(=O)S/C(=C\c2ccccc2)C1=O)C1CCS(=O)(=O)C1 (centres undefined) | 3 | 99 | 18* | 3 | x | 4
COc1ccc(-n2c(SCC(=O)Nc3cc(C)on3)nc3c([nH]c4ccccc43)c2=O)cc1 | 1 | -8.2* | -4 | -2 | -3 | -12
C[C@]12c3[nH]c4ccc(Cl)cc4c3CCN1C(=O)[C@@H](CC(=O)NCCN1CCOCC1)C[C@@H]2C(=O)N1CCCCC1 | 0 | 87 | x | x | x | x
COc1ccccc1NC(=O)N(Cc1cccs1)Cc1cc2cc3c(cc2[nH]c1=O)OCO3 | 0 | 93 | -4 | 8 | 4 | -14
N#Cc1ccc(-c2ccc(OCC(O)CN3CCCCC3)cc2)cc1 (centres undefined) | 0 | 119 | 8 | -46 | x | 2
CN(C)c1ccc2nc3c(=O)[nH]c(=O)nc-3n(CC(O)C(O)C(O)CO)c2c1 (centres undefined) | 4 | 89 | 30* | x | x | -9
O=C(Nc1ccc(N2CCCCC2)c(Cl)c1)c1cccnc1 | 18 | 118 | -3 | u | 11 | -59
COc1ccc(Cl)cc1C(=O)NNC(=O)CNC(=O)c1ccco1 | 0 | 101 | 1 | 5 | x | -8
COc1ccc(C2(CNC(=O)c3cc(OC)c(OC)c(OC)c3)CCCC2)cc1OC | x | 119 | x | x | x | x
Cc1ccc(NC(=O)CN(C)C(=O)c2cc3c(s2)CCCCC3)cc1 | 2 | 97 | 21* | 6 | x | 22

Compound activity (PubChem BioAssay)
